Compounds with a hit are over-represented: about 3.1% of the library has one in this group of screens.
PLK1 PBD inh: PLK1 (human) polo-box domain binding inhibition; AID 720504; Potency, µM, hits mostly inhibitors; actives 2.8% (n = 360,000); P53350; Plk1 PBD binding of FITC phosphopeptide, fluorescence polarization; note: series mostly up to about 57 µM; nearly all actives have a fitted effect of over 65% in size
VDR inh: blocks the human vitamin D receptor; actives 0.93% (n = 400,000); VDR-SRC2-3 peptide fluorescence polarization, 2 h; P11473; Potency, µM, usual class: inhibitors
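Measured by FP: displacement of SRC2-3 coactivator peptide from VDR by library compounds, following a two-hour ambient incubation.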
TDP1 block: blocks human tyrosyl-DNA phosphodiesterase 1; Q9NUW8; recombinant TDP1, AlphaScreen DNA substrate cleavage; Potency, µM (doses to about 130 µM), most hits filed as inhibitors; actives 0.28% (n = 350,000); note: nearly all actives have a fitted effect of over 40% in size
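Recombinant E. coli-expressed Tdp1 (1 nM) preincubated with compound 15 min at RT, then 5'-biotin/3'-phosphotyrosine-FITC DNA substrate (15 nM) added for 5 min. AlphaScreen beads (10 ug/ml) added, 10 min RT; tyrosine-FITC cleavage read as signal loss.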
ASM inhibitor: human S-ASM enzyme inhibition | P17405 | placental ASM, HMU-PC fluorogenic substrate, 60 min | Potency, µM (doses to about 57.5 µM), most hits filed as inhibitors | actives 0.006% (n = 340,000) | AID 504937
Target sequence (P17405 47-631 limits assumed): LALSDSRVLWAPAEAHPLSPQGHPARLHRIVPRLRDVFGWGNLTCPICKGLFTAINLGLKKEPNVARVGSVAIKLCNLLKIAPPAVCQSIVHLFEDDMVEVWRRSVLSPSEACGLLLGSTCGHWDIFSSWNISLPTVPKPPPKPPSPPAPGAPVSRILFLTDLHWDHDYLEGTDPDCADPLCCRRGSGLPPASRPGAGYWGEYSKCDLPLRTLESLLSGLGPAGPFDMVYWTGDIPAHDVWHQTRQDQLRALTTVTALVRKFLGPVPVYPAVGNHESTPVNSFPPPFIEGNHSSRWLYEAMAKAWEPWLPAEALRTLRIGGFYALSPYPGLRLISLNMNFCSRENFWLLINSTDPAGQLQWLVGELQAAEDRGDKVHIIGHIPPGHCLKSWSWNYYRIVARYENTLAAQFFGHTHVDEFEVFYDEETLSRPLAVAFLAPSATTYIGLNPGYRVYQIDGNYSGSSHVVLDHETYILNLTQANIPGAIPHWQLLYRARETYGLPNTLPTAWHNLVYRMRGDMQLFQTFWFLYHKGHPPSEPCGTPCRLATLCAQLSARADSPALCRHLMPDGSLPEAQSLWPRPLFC
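Steps: dispense placental human ASM, pin compound, wait 10 min at room temperature, add HMU-PC0 substrate at 9 uM final, incubate 60 min at 37 °C, add stop solution raising pH to 10, read fluorescence.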
Tb PFK inh: inhibitors of T. brucei phosphofructokinase; AID 485367; actives 0.17% (n = 330,000); O15648; Potency, µM (top dose mostly 57.5 µM), most hits filed as inhibitors; T. brucei PFK, ADP-Glo luminescence; note: nearly all actives have a fitted effect of over 60% in size
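Activity is normalized to no-enzyme wells (full inhibition) and 1.25 nM enzyme wells (no inhibition). Reaction: 0.5 mM F6P, 0.1 mM ATP, 45 min RT, ADP-Glo luminescence; concentration-response curves fitted and classed by quality.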
Pin1 inhibitor: human Pin1 inhibition; Pin1 FP peptide displacement, HiFluor488, 10 min; Q13526; actives 0.009% (n = 390,000); Potency, µM (doses to about 115 µM), hits mostly inhibitors; active = well fitted inhibition curve with a large enough effect in the polarisation, with a control signal flat, not every such curve was filed as active; inconclusive = small, poorly fitted or top-dose-only effect, or effect the other way, or a change in a side signal; inactive = no such curve, though single readings can be large or run the other way; the % refers to the polarisation
A number is an active result; - = inactive; ? = inconclusive; . = no result given; [ ] = another dose, or the depositor's remark. Unless noted, calls come from the whole dose curve; as a rule, active = well fitted curve in the direction sought with a large enough effect; inconclusive = small, poorly fitted or top-dose-only effect, or another doubt; inactive = no such curve, though single readings can be large; an effect the other way counts as inactive or inconclusive.

SMILES	PLK1 PBD inh	VDR inh	TDP1 block	ASM inhibitor	Tb PFK inh	Pin1 inhibitor
COc1cc(C2=N/C(=C\c3ccccc3)C(=O)O2)cc(OC)c1OC	.	?	-	.	.	.
CC(C)Cn1c(N)c(C(=O)COC(=O)C2CCCCC2)c(=O)n(C)c1=O	24µM	?	-	-	-	-
Cn1c(NC2=NC3(CCCC3)C3=C(CCCC3=O)N2)nc2ccccc21	.	.	-	.	.	-
CCOC(=O)C1CCN(C(=O)CN2c3ccc(C(C)C)cc3-c3ccccc3S2(=O)=O)CC1	.	-	-	.	.	-
CC(C)(C)OC(=O)NCc1nnc(-c2nc3ccccc3[nH]2)o1	.	.	-	.	.	-
Cc1nn(-c2ccccc2)c2c1C(c1ccc([N+](=O)[O-])cc1)C(C#N)=C(N)O2 (stereo not drawn)	?	?	-	-	-	-
CCOC(=O)C1=C(C)C(c2ccc(OC)cc2)NC(=O)N1 (stereo not drawn)	-	-	-	-	-	-
CCOC(=O)c1[nH]c(C)c(CCC(=O)Nc2cc(Cl)c(OC)cc2OC)c1C	.	-	-	.	.	?
O=C(CCN1C(=O)S/C(=C\c2ccccc2)C1=O)N1CCCCC1	-	-	.	-	-	-
CC(=O)N1CC=C2C(C#N)=C(N)C(C#N)(C#N)[C@H](c3ccoc3)[C@H]2C1	-	-	-	-	-	?
CCCCC(OC(=O)CNC(=O)c1ccccc1)C(=O)Nc1cc(C(F)(F)F)ccc1Cl (stereo not drawn)	.	.	-	.	.	-
CCOC(=O)C(=O)Nc1nnc(C2CCCCC2)s1	23.8µM	-	-	-	-	-
COc1cccc(NS(=O)(=O)c2ccc3c(c2)CCC(=O)N3)c1	.	.	-	.	.	-
COCCNC(=S)NN(c1ccccc1)c1ccccc1	27µM	-	-	-	-	-
COc1ccc2c(c1)/C(=N/OC(=O)c1cccs1)CCC2	-	-	-	-	-	-
O=C1C2C(c3ccccc3)CC=CC2C(c2ccc3ccccc3c2)N1Cc1ccccc1 (stereo not drawn)	.	-	-	.	.	-
O=C(NCCCc1nc2ccccc2n1Cc1ccccc1F)c1ccco1	.	-	-	.	.	-
CO[C@H]1C[C@@H]2CC[C@@H](C)[C@@](O)(O2)C(=O)C(=O)N2CCCC[C@H]2C(=O)O[C@H]([C@H](C)C[C@@H]2CC[C@@H](O)[C@H](OC)C2)CC(=O)[C@H](C)/C=C(\C)[C@@H](O)[C@@H](OC)C(=O)[C@H](C)C[C@H](C)/C=C/C=C/C=C/1C	.	-	.	.	.	.
Cc1c2cnn(CC(=O)N3CCN(c4ccc(F)cc4)CC3)c(=O)c2c(C)n1Cc1ccccc1F	.	-	-	.	.	-
CN(C)c1ccc(-c2nc(N(C)Cc3ccco3)c3ccccc3n2)cc1	.	?	-	.	.	.
O=C1N(Cc2ccccc2Cl)c2ccccc2C1(O)c1c[nH]c2ccccc12 (stereo not drawn)	.	-	-	.	.	-
COCc1nnc(NC(=O)c2cc(OC)c(OC)cc2[N+](=O)[O-])s1	29.9µM	-	-	-	-	-
CCOc1ccc(CNC(=O)C2CCN(S(=O)(=O)N3CCCCC3)CC2)cc1	.	-	-	.	.	-
COc1ccccc1CCNC(=O)C1CCC(=O)N(Cc2cccc(F)c2)C1 (stereo not drawn)	30µM	-	.	-	-	-
CC1CCC(NC(=O)CCc2cn(Cc3ccc(F)cc3)c3ccccc23)CC1 (stereo not drawn)	.	-	-	.	.	-
SMILES	PLK1 PBD inh	VDR inh	TDP1 block	ASM inhibitor	Tb PFK inh	Pin1 inhibitor
CC1(C)CC(=O)C=C(Nc2cccc(F)c2)C1	30µM	-	.	-	-	-
Cc1ccc(C(NC(=O)N2CCOCC2)=C(Cl)Cl)cc1F	-	-	-	-	-	-
Nc1c(C(=O)Nc2ccc(Br)cc2)sc2nc(-c3ccncc3)ccc12	.	-	22µM	.	.	?
Cc1cccc(OCC(=O)N/N=C2/SCC(=O)N2Cc2ccco2)c1	11µM	-	-	-	-	-
CCOC(=O)CN1C(=O)S/C(=C\c2ccc(-c3ccc(C(=O)O)c(Cl)c3)o2)C1=O	-	?	8.9µM	-	-	-
Cc1ccc(S(=O)(=O)N(C)C)cc1NC(=S)Nc1cccc2ccccc12	15µM	-	-	-	-	-
CC(=O)c1sc2nsc(SCCN3CCCC3)c2c1N	7.5µM	-	-	-	-	-
COc1cc2c(cc1OC)C(COc1ccc(F)cc1)N(C(=O)c1ccc(S(=O)(=O)N3CCCC3)cc1)CC2 (stereo not drawn)	.	-	-	.	.	-
CC(O)CNCc1ccc(Cl)cc1Cl (stereo not drawn)	-	-	-	-	-	-
O=[N+]([O-])c1ccc(NNC(=S)Nc2ccccc2)cc1	?	44.7µM	-	-	-	-
O=[N+]([O-])c1ccccc1-c1ccc(CN2CCN(c3ccccc3)CC2)o1	-	-	.	-	-	-
O=S(=O)(CCSc1ccccn1)c1nc2ccccc2s1	6.7µM	?	-	-	-	-
N#Cc1ccccc1S(=O)(=O)N1CCN(C(=O)C2COc3ccccc3O2)CC1 (stereo not drawn)	-	-	40µM	-	-	-
O=C(O)/C=C/c1cn(Cc2ccccc2Cl)nc1-c1ccccc1	26.7µM	?	-	-	-	-
COc1ccccc1Nc1ccc2c(O)cc(S(=O)(=O)O)cc2c1	10.6µM	?	.	-	.	21.3µM
N#CC1(NC(=O)COC(=O)c2cc(O)c3ccccc3c2O)CCCCC1	6.7µM	44.7µM	-[0.505 µM]	-	-	?

Screens from PubChem.
